# From PubChem
# RecA intein inh – inhibitors of M. tuberculosis RecA intein splicing; P9WHJ3; cell-free RecA intein splicing, fluorescence; inhibition, % (no concentration beside the values); 0.75% of 290,000 active; AID 2221; in the data active = inhibition above about 30%
# CCHF vOTU inh – CCHFV vOTU protease inhibition | Pep-AMC fluorescence | inhibition, % at 11.5 µM | 0.55% of 370,000 active | AID 651958; in the data active = inhibition above about 30%
# Mtb bLac sens – beta-lactam sensitization of Mtb H37Rv; M. tuberculosis H37Rv growth with meropenem, percent inhibition; inhibition, % at 25 µM; 0.27% of 330,000 active; call rule not given here;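 note: growth measured after seven days incubation then overnight dye step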
# GDH-TPI counter-1 – GDH-TPI coupled enzyme inhibition counter-screen; GDH-TPI coupled enzyme counterscreen, NADH absorbance; inhibition, % at 4.8 µM; 1.2% of 360,000 active; AID 588335; in the data active = inhibition above about 30%
# Mtb FBA inh – inhibits M. tuberculosis FBA enzyme. purified M. tuberculosis FBA, fluorescence read-out. inhibition, % at 1 µM. 2.3% of 360,000 active. AID 588726
# Mtb FBA inh conf – Mtb FBA inhibition, confirmed; 78% of 5,600 active; inhibition, % at 1 µM; AID 651616; shares compounds with Mtb FBA inh; purified M. tuberculosis FBA, fluorescence read-out
# GDH-TPI counter-2 – counter-screen for M. tuberculosis FBA inhibitors: GDH-TPI coupled enzyme inhibition; 81% of 5,600 active; AID 652141; GDH-TPI coupled enzyme counterscreen, fluorescence; inhibition, % at 1 µM; shares compounds with Mtb FBA inh; in the data active = inhibition above about 10%
# GDH-TPI dose – GDH-TPI dose response counter-screen for Mtb FBA; AID 652145; GDH-TPI coupled enzyme assay, fluorescence, artifact counterscreen; 79% of 170 active; IC50, µM; shares compounds with Mtb FBA inh; call rule not given here
# Numbers stand for hits; - = inactive; ? = inconclusive; . = not tested or not shown; + = active, no number. This is a sample that favours compounds with a hit; in the whole collection about 4.2% have one here. Cut-off read from the data, not from the text of the source, unless noted: active = inhibition above about 27%; inactive = the rest.
SMILES,RecA intein inh,CCHF vOTU inh,Mtb bLac sens,GDH-TPI counter-1,Mtb FBA inh,Mtb FBA inh conf,GDH-TPI counter-2,others
CCOC(=O)[C@@]12CCC3=C1N(CCC3)C(=O)[C@H](CC(=O)N1CCC(c3ccccc3)CC1)C2,.,-,.,.,.,.,.,
CCOc1ccc(-c2cc(C(=O)N3CCCC3)c3ccccc3n2)cc1,-,.,?,-,91,152,131,
COc1ccc(CN(C)CC#Cc2ccccc2)c(OC)c1,.,-,.,.,.,.,.,
O=C(NCCCSc1ccccc1)c1cc(Cl)ccc1O,-,-,-,-,35.6,68.3,48.5,
COC(=O)c1cc(-c2ccc(OC)c(OC)c2)c(=O)n2c1CCC2,.,-,.,.,.,.,.,
O=C(Nc1ccc(Br)c2ccccc12)c1ccc2ccccc2c1O,-,-,-,-,31,-,-,
Cc1ccc(C2Nc3ccccc3C(=O)N2Cc2ccco2)cc1 (stereo unspecified),-,-,-,-,43.0,85.7,56.2,
Cc1cc(C)n2nc(C(=O)OCC(=O)c3ccccc3)nc2n1,.,-,-,-,28,95,68,
CCn1c(SCc2ccccc2Cl)nnc1-c1ccccc1OC,.,-,.,.,.,.,.,
CCc1ccc(C2NC(=S)NC3=C2C(=O)N(c2ccccc2OC)C(c2ccc(CC)cc2)N3)cc1 (stereo unspecified),-,-,-,-,-,.,.,
O=c1c2ccccc2n(Cc2ccco2)n1[C@@H](Cc1ccccc1)Cn1cc(C2CCCC2)nn1,.,-,.,.,.,.,.,
COc1ccc2cc3cc(C(=O)N4CCCC(C)C4)oc3nc2c1 (stereo unspecified),-,-,-,-,-,.,.,
Cc1cc(OCC(=O)N2CCC[C@@H]2C(=O)O)c2c(C)c(C)c(=O)oc2c1,-,-,-,-,84,123,98,
CCOc1ccc(C2C=C(c3ccc(F)cc3)Nc3ncnn32)cc1 (stereo unspecified),-,-,-,-,31.1,146.3,100.0,
C=CCN1C(=O)[C@H](CC(=O)N2CCCCC2)[C@@]2(C(=O)OCC)CCCC=C12,.,-,.,.,.,.,.,
Cc1nccc(-c2ccc3c(c2)OCO3)n1,-,-,-,-,28.7,68.4,48.1,
O=C(COC(=O)C1COc2ccccc2O1)c1ccc(F)cc1 (stereo unspecified),.,-,.,-,-,.,.,
CCOc1ccc(-c2cc(C(=O)NCCCN3CCOCC3)c3ccccc3n2)cc1,-,-,-,-,35.3,115.7,87.6,
Fc1ccc(-c2cnc(-c3cccs3)o2)cc1,-,-,-,-,60.6,81.2,70.5,
Cc1ccccc1CN1CCCCC(NC(=O)c2ccc3ccccc3c2)C1=O (stereo unspecified),.,-,.,.,.,.,.,
CCCN1CCN(C(=O)Cn2nc(C)n3c(cc4c(OC)cccc43)c2=O)CC1,.,-,.,-,86.5,168.9,112.9,
CCNc1ccccc1C(=O)O,-,-,-,-,78,-,-,
CCc1ccc(C(=O)C[n+]2cccc3cc(OC)ccc32)cc1,-,-,-,-,41,-,20,
Cc1cc2c(c(=O)o1)[C@@]1(C(=O)N(C)c3ccccc31)C1=C(CC(C)(C)OC1=O)O2,.,-,.,.,.,.,.,
CCOC(=O)CNC(=O)c1cc2c(=O)[nH]c3ccc(C)cc3c2s1,-,-,-,-,31.5,118.4,97.5,
SMILES,RecA intein inh,CCHF vOTU inh,Mtb bLac sens,GDH-TPI counter-1,Mtb FBA inh,Mtb FBA inh conf,GDH-TPI counter-2,others
S=C(c1ccc(OCc2ccccc2)cc1)N1CCCC1,-,-,-,-,30.4,-,-,GDH-TPI dose=-
Cc1ccc(CN2CCCCC(NC(=O)c3ccc(C)cc3)C2=O)cc1 (stereo unspecified),.,-,.,.,.,.,.,
NC1=NC(c2cn[nH]c2-c2cccc(F)c2)n2c(nc3ccccc32)N1 (stereo unspecified),-,-,-,-,-,.,.,
COc1ccc2nc3oc(C(=O)N4CCCCC4)cc3cc2c1,-,-,-,-,56.6,83.9,63.3,
Cc1ccc(-c2cc(C(=O)NCCCn3ccnc3)c3ccccc3n2)s1,-,-,-,-,110.2,154.4,124.6,
N#C/C(=C\c1ccc[nH]1)Sc1nc2ccccc2s1,-,-,-,-,-,.,.,
O=C1N2CCc3ccccc3C2CS(=O)(=O)N1Cc1ccc(F)cc1 (stereo unspecified),.,-,.,.,.,.,.,
C/C(=N\NC(=O)c1ccc(F)cc1)c1ccc(N2CCOCC2)cc1,-,-,-,-,-,.,.,
CC(=O)NCCNc1nc2cc(-c3ccc4c(ccn4C)c3)sc2c(=O)n1C,.,-,.,-,32.8,78.0,83.1,
O=C(NN1C(=O)C2C3C=CC(C3)C2C1=O)c1ccccc1 (stereo unspecified),-,-,-,-,77.1,-,-,
NC(=O)c1sc2nc(-c3cccs3)ccc2c1N,-,-,-,-,76,62,56,
Cc1[nH]c(C(=O)N/N=C/c2ccc(N(C)C)cc2)c(C)c1C(=O)N/N=C/c1ccc(N(C)C)cc1,-,-,-,45,28,60,44,
COc1ccccc1/C=N\Nc1cn[nH]c(=O)c1Cl,-,-,-,-,-,.,.,
COC(=O)[C@]12C[C@H](CC(=O)NCCCCc3ccccc3)C(=O)N(Cc3ccc(Cl)cc3Cl)C1=C[C@H](C1CCCC1)O[C@@H]2C,.,-,.,.,.,.,.,
O=[N+]([O-])c1ccccc1S(=O)(=O)N1CCCC(C(F)(F)F)C1 (stereo unspecified),-,-,-,-,40.8,46.0,39.2,
CCOc1cc(C2C(C(=O)OC)=CN(Cc3ccc(Cl)cc3)C=C2C(=O)OC)ccc1O,-,-,-,-,-,.,.,
CCOc1ccc(N(CC(=O)Nc2c(C)n(C)n(-c3ccccc3)c2=O)S(=O)(=O)c2cc(OC)ccc2OC)cc1,.,-,.,.,.,.,.,
Cc1ccc(S(=O)(=O)c2nc(-c3ccccc3)oc2NCc2cccnc2)cc1,-,-,-,-,-,.,.,
Cc1cc(S(=O)(=O)NC(=O)[C@H]2O[C@@H](n3ccc(=O)[nH]c3=O)[C@H](O)[C@@H]2O)ccc1Br,.,-,.,.,.,.,.,
CCCCCCCNC(=O)COc1ccc2c(c1)C(=O)CC(C)(C)O2,-,-,-,-,43,56,56,
Cc1c(C)c2ccc(OCC(=O)Nc3cccnc3)c(C)c2oc1=O,-,-,-,-,60,-,-,
CC1(C)CC(NC(=O)COc2ccc3c4c(c(=O)oc3c2)CCCC4)CC(C)(C)N1,-,-,-,-,52,+,+,
O=C(N/N=C/C=C/c1ccco1)c1ccncc1,-,-,-,-,-,.,.,
CNC(=O)/C(C#N)=C/c1c(N2CCN(c3ccc(OC)cc3)CC2)nc2c(C)cccn2c1=O,-,-,-,-,37,+,142,
O=C(Cn1nc(-c2ccccc2)ccc1=O)NCCc1cccc(F)c1,.,-,.,.,.,.,.,
CCOC(=O)C(C)Oc1cc(C)cc2oc(=O)c3c(c12)CCCC3 (stereo unspecified),-,-,-,-,75.3,65.3,61.5,
